Mdm2 MdmX PPI = human Mdm2/MdmX binding inhibition; AID 485346; SaOS-2 split-luciferase Mdm2/MdmX complementation, luminescence; O15151+Q00987; 330,000 tested, 3% active; inhibition, % at 8 µM;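 active means inhibition of at least 50% at 8 µM in the primary screen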
Target sequence (O15151 whole entry, looked up): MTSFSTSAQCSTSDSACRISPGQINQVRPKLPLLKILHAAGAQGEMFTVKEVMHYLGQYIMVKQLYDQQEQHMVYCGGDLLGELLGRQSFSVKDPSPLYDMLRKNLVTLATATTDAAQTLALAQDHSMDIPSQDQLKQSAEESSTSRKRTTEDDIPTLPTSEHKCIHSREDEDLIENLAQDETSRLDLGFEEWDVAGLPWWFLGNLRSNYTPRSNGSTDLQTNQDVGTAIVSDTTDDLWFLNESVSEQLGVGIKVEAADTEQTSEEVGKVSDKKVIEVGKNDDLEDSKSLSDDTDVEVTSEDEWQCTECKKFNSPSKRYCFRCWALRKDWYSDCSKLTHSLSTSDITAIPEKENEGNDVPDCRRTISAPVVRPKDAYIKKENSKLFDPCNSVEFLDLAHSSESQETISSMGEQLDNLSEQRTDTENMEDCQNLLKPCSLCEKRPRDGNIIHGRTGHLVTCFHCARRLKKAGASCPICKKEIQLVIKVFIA
Target sequence (Q00987 whole entry, looked up): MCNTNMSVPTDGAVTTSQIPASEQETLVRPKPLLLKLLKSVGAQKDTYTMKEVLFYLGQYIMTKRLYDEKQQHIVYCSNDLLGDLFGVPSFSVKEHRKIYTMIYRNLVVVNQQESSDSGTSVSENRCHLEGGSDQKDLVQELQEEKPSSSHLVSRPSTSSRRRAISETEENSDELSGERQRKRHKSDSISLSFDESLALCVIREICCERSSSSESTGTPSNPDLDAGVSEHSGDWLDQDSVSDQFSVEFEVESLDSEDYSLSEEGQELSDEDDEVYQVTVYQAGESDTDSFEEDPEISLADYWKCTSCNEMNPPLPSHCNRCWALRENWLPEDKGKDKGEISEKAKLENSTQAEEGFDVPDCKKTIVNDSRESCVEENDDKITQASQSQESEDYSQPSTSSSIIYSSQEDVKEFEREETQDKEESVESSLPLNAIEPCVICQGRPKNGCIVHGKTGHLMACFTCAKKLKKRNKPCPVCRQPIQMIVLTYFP
CSC inhib = cancer stem cell inhibition. cancer stem cell-like cells viability, luminescence. 300,000 tested, 1.1% active. inhibition, % at 7.5 µM. AID 2717; in the data active means inhibition above about 75%; tested in HMLE shEcad cells
MPTP inh = permeability transition pore inhibition | inhibition, % at 10 µM | isolated mouse mitochondria, Ca2+ swelling absorbance, 30 min | 360,000 tested, 1.4% active;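 active means inhibition of 50% or more, scaled per plate between neutral and stimulator controls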;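 further: 0% = DMSO wells given calcium and 100% = 1 mM EGTA wells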
Calb FLC = affects C. albicans growth with fluconazole; C. albicans CaCi-2 (fluconazole-resistant clinical isolate) + fluconazole, Alamar Blue growth, 48 h; growth inhibition, % (test concentration not listed); 300,000 tested, 0.57% active; AID 1979;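 active means growth inhibition above about 58% in most replicates, limit read from the data, passing the limit was not always enough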;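 further: all wells also contain fluconazole at 8 µg/ml as a sub-toxic cotreatment; 0% = median of DMSO wells and 100% = median of geldanamycin control wells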
SKKanGAS inh = SKKanGAS growth inhibition; S. pyogenes SKKanGAS, kanamycin growth, BacTiter-Glo, 6 h; inhibition, % at 7.5 µM; 300,000 tested, 1.3% active;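 active means mean replicate score, as percent of positive control median, at least 50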;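 further: strain carries kanamycin resistance gene driven by streptokinase promoter and grows in 40 µg/ml kanamycin; loss of luminescence reflects streptokinase promoter inhibition or plain growth inhibition; 0% = median of DMSO wells and 100% = positive control at its reference dose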
Beta cell apopt = beta cell apoptosis inhibition | INS-1E cytokine-induced death, ATP luminescence, 48 h; percent of positive-control rescue, neutral wells zero | protection from apoptosis, % (concentration not given with the values) | 300,000 tested, 0.8% active;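 active means Every replicate reaches about 75%, or at least half do and their mean reaches it too, limit read from the data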;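 further: 0% = cytokine-treated negative control wells and 100% = positive control rescue; higher means more ATP so stronger rescue from cytokine killing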
Mdm2-MdmX conf = human Mdm2/MdmX binding inhibition, confirmed; 10,000 tested, 55% active; inhibition, % at 8 µM; shares compounds with Mdm2 MdmX PPI; luminescent assay; in the data active means inhibition above about 40%
Full FLuc ctr = counter-screen for Mdm2/MdmX inhibitors: full-length luciferase; 6,200 tested, 77% active; SaOS-2 full-length luciferase counterscreen, luminescence; inhibition, % at 8 µM; shares compounds with Mdm2 MdmX PPI; AID 504607;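 active means mean inhibition at 8 µM reaching about 37%, which flags the compound as non-specific, limit read from the data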;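 further: p53-null SaOS-2 cells with luciferase driven by a doxycycline-inducible promoter; compound on cells about two nights before reading with doxycycline added after day one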
The depositor's hits bear a star. In the library only some 5.4% were active in any assay of this set; here they are far more common.

What do the screens show for `COc1cccc(C(=O)NC(=S)Nc2ccccc2N2CCCC2)c1`?
Mdm2 MdmX PPI: 21; CSC inhib: -5; MPTP inh: 1; Calb FLC: 6; SKKanGAS inh: -11; Beta cell apopt: -8

How did CS(=O)(=O)c1cnc(-c2ccccc2)nc1Sc1ccc(F)cc1 do in these assays?
Mdm2 MdmX PPI: 14; MPTP inh: 1; Calb FLC: 0; SKKanGAS inh: -7

What do the screens show for `CCN(CC)CCNC(=O)c1[nH]c2ccc(OCc3ccccc3)cc2c1C`?
Mdm2 MdmX PPI: 61*; CSC inhib: 83*; MPTP inh: 1; Calb FLC: -2; SKKanGAS inh: 11; Beta cell apopt: 24; Mdm2-MdmX conf: 39; Full FLuc ctr: 69*

What do the screens show for `Cc1cc(NC(=O)c2ccccc2F)n(-c2nc3ccccc3[nH]2)n1`?
Mdm2 MdmX PPI: 31; CSC inhib: 19; MPTP inh: 2; Calb FLC: 3; SKKanGAS inh: inconclusive; Beta cell apopt: 28

How did OCCN1CCN(c2ncnc3ccc(Br)cc23)CC1 do in these assays?
Mdm2 MdmX PPI: 51*; MPTP inh: -1; Calb FLC: -4; SKKanGAS inh: -3; Mdm2-MdmX conf: 60*; Full FLuc ctr: 45*

How did CC(Sc1ncnc2sccc12)C(=O)Nc1ccc(S(N)(=O)=O)cc1 (configuration not stated) do in these assays?
Mdm2 MdmX PPI: 33; CSC inhib: -8; MPTP inh: 1; Beta cell apopt: -3

How did CC(C)(CNC(=O)Cc1ccc(Br)cc1)N1CCOCC1 do in these assays?
Mdm2 MdmX PPI: 19; CSC inhib: -14; MPTP inh: 0; Calb FLC: -5; SKKanGAS inh: 1; Beta cell apopt: -6

Results for COc1ccc(C(=O)CC(=O)C(=O)Nc2ccc(Cl)cc2)cc1 ?
CSC inhib: 6; MPTP inh: 4; Calb FLC: -16; SKKanGAS inh: -3; Beta cell apopt: 5

Results for O=C1[C@@H](Oc2ccccc2)[C@@H](c2cnc3ccccc3c2)N1c1ccccc1 ?
Mdm2 MdmX PPI: 53*; MPTP inh: -1; Mdm2-MdmX conf: 54*; Full FLuc ctr: 56*

How did COc1ccc(-c2csc(NC(C)c3nc4cc(Cl)c(Cl)cc4n3CCCO)n2)cc1 (configuration not stated) do in these assays?
Mdm2 MdmX PPI: 59*; CSC inhib: -6; MPTP inh: 1; Calb FLC: 0; SKKanGAS inh: 34; Beta cell apopt: 32; Mdm2-MdmX conf: 30

How did Cc1cc(Cl)c(S(=O)(=O)N2CCCCCC2)cc1OCC(=O)NC1CCCCC1 do in these assays?
Mdm2 MdmX PPI: 32; CSC inhib: 14; MPTP inh: 37; Calb FLC: -12; SKKanGAS inh: 1; Beta cell apopt: 62

What do the screens show for `COC(CN(C(=O)CCl)C(C(=O)NC1CCCCC1)c1ccccc1C)OC` (configuration not stated)?
Mdm2 MdmX PPI: 83*; CSC inhib: -17; MPTP inh: 8; Calb FLC: 4; SKKanGAS inh: 6; Beta cell apopt: 5; Mdm2-MdmX conf: 62*; Full FLuc ctr: 44*

Results for Cc1sc2ncnc(N3CCC(C(=O)Nc4ccc(C#N)cc4)CC3)c2c1C ?
Mdm2 MdmX PPI: 39; CSC inhib: -9; MPTP inh: 1; Calb FLC: -4; SKKanGAS inh: 8; Beta cell apopt: -8

How did COC(=O)c1ccc2c(=O)n(Cc3ccco3)c(SCC(=O)Nc3ccc(C)c(Cl)c3)nc2c1 do in these assays?
Mdm2 MdmX PPI: 68*; CSC inhib: 21; MPTP inh: 3; Calb FLC: -9; SKKanGAS inh: -2; Beta cell apopt: 39; Mdm2-MdmX conf: 16

How did Cc1csc(Nc2ccccc2C(F)(F)F)n1 do in these assays?
Mdm2 MdmX PPI: 7; CSC inhib: -4; MPTP inh: 0; Calb FLC: -11; SKKanGAS inh: 9; Beta cell apopt: -6

What do the screens show for `Cc1cc(C)n(-c2nc(NCC(C)O)c3c4c(sc3n2)CCCC4)n1` (configuration not stated)?
Mdm2 MdmX PPI: 16; CSC inhib: -1; MPTP inh: 0; Calb FLC: 2; SKKanGAS inh: 0; Beta cell apopt: 57

What do the screens show for `Cc1ccnc2c1ccc1c(C)ccnc12`?
Mdm2 MdmX PPI: 84*; CSC inhib: 111*; MPTP inh: -2; Beta cell apopt: 102*; Mdm2-MdmX conf: 85*; Full FLuc ctr: 18

What do the screens show for `Cc1cccc(Nc2nc(N)nc(CCl)n2)c1C`?
Mdm2 MdmX PPI: 100*; CSC inhib: -2; MPTP inh: 1; Calb FLC: -12; SKKanGAS inh: -1; Beta cell apopt: 7; Mdm2-MdmX conf: 100*; Full FLuc ctr: 60*

What do the screens show for `CCc1cc2c(COC(=O)CCNS(=O)(=O)c3cccc(C(F)(F)F)c3)cc(=O)oc2cc1O`?
Mdm2 MdmX PPI: 83*; CSC inhib: 30; MPTP inh: 1; Beta cell apopt: 3; Mdm2-MdmX conf: -12

How did CC(C)(C)n1nnnc1C(c1ccc(F)cc1)N(Cc1ccc(F)cc1)Cc1ccco1 (configuration not stated) do in these assays?
Mdm2 MdmX PPI: 61*; CSC inhib: 24; MPTP inh: 2; Calb FLC: 14; SKKanGAS inh: 4; Beta cell apopt: 77*; Mdm2-MdmX conf: 34

What do the screens show for `COCCn1c(-c2ccc(-c3ccccc3Cl)o2)nc2c1c(=O)[nH]c(=O)n2CC(C)C`?
Mdm2 MdmX PPI: 59*; CSC inhib: -2; MPTP inh: 0; Calb FLC: -1; SKKanGAS inh: 6; Beta cell apopt: 6; Mdm2-MdmX conf: -1

How did O=C1/C(=C/c2ccccc2)CCCc2ccccc21 do in these assays?
Mdm2 MdmX PPI: 7; CSC inhib: 15; MPTP inh: 0; Calb FLC: -17; SKKanGAS inh: 21; Beta cell apopt: 5

What do the screens show for `CCCCCCCc1c(O)nc(SCCN(C)C)[nH]c1=O`?
Mdm2 MdmX PPI: 5; CSC inhib: -9; MPTP inh: 1; Calb FLC: 6; SKKanGAS inh: -6; Beta cell apopt: -5

What do the screens show for `O=C(COC(=O)c1ccccc1Br)Nc1cc(S(=O)(=O)N2CCOCC2)ccc1N1CCCC1`?
Mdm2 MdmX PPI: -20; CSC inhib: 3; MPTP inh: 0; Calb FLC: 0; SKKanGAS inh: 5; Beta cell apopt: -1

What do the screens show for `Cc1cc(C)n(-c2nc(Nc3ccccc3C)nc(-n3nc(C)cc3C)n2)n1`?
Mdm2 MdmX PPI: 67*; CSC inhib: 10; Calb FLC: 51; SKKanGAS inh: 98*; Mdm2-MdmX conf: 21
